The nature of assay [1]: inhibitors of TNFa-induced NFkB p65 translocation, primary screen, imaging, HUVEC, MLSMR starter and 10KST1 sets (AID 438;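 active = inhibition above 20% together with a positive visual image hit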;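 note: compound added about 3h40 before a 20 min TNFalpha stimulation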;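 for inhibition: signal is the nuclear over cytoplasmic p65 intensity ratio per well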). The note with it: HUVEC TNFa-induced p65 nuclear translocation; cell count: measured here: nuclei count (cytotoxicity indicator), at 2.08 µM; inhibition: at 2 µM, stronger effect = higher value, 0% TNFa-plus-vehicle, 100% no-TNFa wells.
Assay [2] is described as follows: inhibitors of mutant huntingtin aggregation, primary screen, imaging, exon1htt(103Q)mCFP cells, high-content imaging (AID 483;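 active = visual image review flags a hit and inhibition of aggregation exceeds 20%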;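 note: compound exposure lasted 3 days before fixation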;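 for nuclei count: percent of the per-plate median nuclei count of sample wells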). To be noted: exon1htt(103Q)mCFP cell line, aggregate imaging, at 2 µM; inhibition of aggregation: stronger effect = higher value; nuclei count: measured here: cell count, toxicity.
Assay [3] in a line: inhibitors of E-selectin induction by TNFa, primary screen, imaging, HUVEC, immunofluorescence, MLSMR starter and 10KST1 sets (AID 487).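 For inhibition: signal is fraction of cell area covered by stained E-selectin grains.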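 For nuclei count: 100% = median nuclei count of all wells on the same plate.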 The note with it: HUVEC TNFalpha-induced E-selectin immunofluorescence imaging, at 2 µM; inhibition: stronger effect = higher value; nuclei count: measured here: cell number, toxicity.
Assay [4] has as its target Voltage-gated potassium channel subunit beta-2 (Rattus norvegicus) (UniProt P62483). Nature of the assay: KvBeta enzyme negative modulators, primary screen, biochemical, NADPH fluorescence (AID 622;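 active = fluorescence slope higher than the sample average by over 3 SD, cut at about -0.22 in these data, passing the limit was not always enough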;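 note: slope of raw intensity against log time taken from 70 to 1610 s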). The note with it: recombinant KvBeta, 4-cyanobenzaldehyde reduction, at 10 µM, stronger effect = higher value.
The target is the same in assay [5]. Nature of the assay: KvBeta positive modulators, primary screen, biochemical, NADPH fluorescence (AID 623;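 active = NADPH fluorescence slope more negative than the mean of all samples by about 3 SD, 99.7% confidence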;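 note: fluorescence intensity change per second fitted from 20 to 320 s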). The note with it: Recombinant KvBeta, NADPH fluorescence decrease slope, 10 min; at 10 µM; stronger effect = lower value.
For assay [6], the target named is Alpha-2C adrenergic receptor (Homo sapiens) (UniProt P18825). Nature of the assay: modulators of alpha2C/GIRK thallium flux, primary screen, cell-based, HEK293 alpha2C/GIRK1/2 (AID 624;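 active = fluorescence slope after compound addition differing from the mean of all screened samples at 99.7% confidence, in either direction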;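 note: slope of fluorescence ratio to pre-addition baseline per second over 15 to 24 s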). To be noted: thallium flux BTC fluorescence, at 10 µM, actives lie on both sides.
The nature of assay [7]: inhibitors of Sendai virus-induced IRF3 signaling, primary screen, TLR/RLR signaling modifier project, cell-based, Sendai virus stimulus, luciferase, 10K MLSCN set (AID 602276;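 active = inhibition at or above 50% at 10 µM; inactive = inhibition below 50%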;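 note: firefly luciferase from ISG56 promoter only with Renilla not read in this screen; 0% = Sendai virus plus DMSO and 100% = medium plus DMSO without virus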). The note with it: HEK293 RL24 IRF3 luciferase reporter, at 10 µM, stronger effect = higher value. (In a reporter assay the amount or activity of a reporter protein is the signal.)
The nature of assay [8]: inhibitors of poly I:C-induced TLR3 signaling, primary screen, cell-based, poly I:C stimulus, luciferase, 10K MLSCN set (AID 602277;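 active = inhibition of the reporter signal at or above 50%; inactive = inhibition below 50%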). To be noted: HEK293-TLR3 RL24 IRF3 luciferase reporter, at 10 µM, stronger effect = higher value.

Each structure is given as a SMILES string. Active and inactive are the calls of the source.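 Rule for the calls, unless noted: active = visually confirmed hit in the image check and inhibition above 20%; inconclusive = visually confirmed hit but inhibition not above 20%; inactive = no visual hit in the image check.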

Sequence of Voltage-gated potassium channel subunit beta-2 (Rattus norvegicus) (P62483 whole entry, looked up): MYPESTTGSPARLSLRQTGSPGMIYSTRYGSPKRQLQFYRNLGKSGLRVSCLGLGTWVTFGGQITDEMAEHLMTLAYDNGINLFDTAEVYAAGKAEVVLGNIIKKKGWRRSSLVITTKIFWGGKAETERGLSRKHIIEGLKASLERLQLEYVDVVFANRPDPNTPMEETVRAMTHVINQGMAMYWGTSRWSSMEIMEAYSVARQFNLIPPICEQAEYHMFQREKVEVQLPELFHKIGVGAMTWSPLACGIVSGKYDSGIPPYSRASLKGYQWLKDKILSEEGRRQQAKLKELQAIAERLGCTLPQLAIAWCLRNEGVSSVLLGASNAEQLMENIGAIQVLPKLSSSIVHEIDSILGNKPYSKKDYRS
Sequence of Alpha-2C adrenergic receptor (Homo sapiens) (P18825 whole entry, looked up): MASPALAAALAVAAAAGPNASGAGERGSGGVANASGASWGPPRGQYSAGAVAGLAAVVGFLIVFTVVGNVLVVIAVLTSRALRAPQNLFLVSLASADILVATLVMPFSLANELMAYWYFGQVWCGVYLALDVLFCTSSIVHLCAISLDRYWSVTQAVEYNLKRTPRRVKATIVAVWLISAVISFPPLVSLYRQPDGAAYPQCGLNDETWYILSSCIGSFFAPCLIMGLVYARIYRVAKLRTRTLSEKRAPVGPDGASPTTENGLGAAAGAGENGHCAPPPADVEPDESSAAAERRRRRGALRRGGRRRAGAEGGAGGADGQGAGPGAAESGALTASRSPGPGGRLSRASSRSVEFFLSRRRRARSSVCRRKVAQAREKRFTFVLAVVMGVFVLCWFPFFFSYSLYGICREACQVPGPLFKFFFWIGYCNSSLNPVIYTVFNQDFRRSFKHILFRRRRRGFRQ

One may read the inhibition as the drop in the measured response relative to a control, in per cent. Consider `COc1cc(OC)c2c(c1)OC(c1ccc(OC)c(OC)c1)C(O)C2=O` (centres undefined), for which the cell count in assay [1] was found to be 524. The inhibition was 2.6% (inactive) in assay [1], -60% (inactive) in assay [3], 10.3% (inactive) in assay [7] and 3.76% (inactive) in assay [8]. Also, the inhibition of aggregation in assay [2] was -8.9% (inactive). For the same compound, the nuclei count came to 104% in assay [2] and 115% in assay [3]. For the same compound, in assay [4], the fluorescence slope is -0.5 (inactive). The NADPH fluorescence slope in assay [5] was -2.5e-05 (inactive). The slope in assay [6] was 0.00643 (inactive).
On to `O=C(NCc1ccco1)C1(S(=O)(=O)c2ccc(Cl)cc2)CC1`, for which the cell count in assay [1] amounted to 412. The inhibition in assay [1] was 1.1% (inactive); in assay [3] it was -100% (inactive); in assay [7], 16.2% (inactive); in assay [8], 32.7% (inactive). In assay [2], the inhibition of aggregation was -16% (inactive). The nuclei count in assay [2] is 120%; in assay [3], 115%. The fluorescence slope in assay [4] was -0.639 (inactive). Further, in assay [5], the NADPH fluorescence slope was 2e-05 (inactive). The slope in assay [6] was 0.00602 (inactive).
For `NC(=O)NC(c1ccccc1)c1ccccc1F` (centres undefined), the cell count in assay [1] is 565. Besides, the inhibition is -4.8% (inactive) in assay [1], 36.7% (inactive) in assay [3], 2.53% (inactive) in assay [7] and 25.9% (inactive) in assay [8]. In addition, the inhibition of aggregation in assay [2] is 12.6% (inactive). Moreover, the nuclei count in assay [2] is 99.1%; in assay [3], 88.9%. Also, the fluorescence slope in assay [4] is -0.317 (inactive). The NADPH fluorescence slope in assay [5] is 5.1e-06 (inactive). Also, in assay [6], the slope was 0.00595 (inactive).
`CN(C)CCCN1C(=O)CSC1c1ccccc1` (centres undefined): the cell count in assay [1] was 607. Moreover, the inhibition was -8.9% (inactive) in assay [1], -57.4% (inactive) in assay [3], 4.6% (inactive) in assay [7] and 35.9% (inactive) in assay [8]. Also, in assay [2], the inhibition of aggregation was 30.6% (inactive). Further, the nuclei count in assay [2] was 93.9%; in assay [3] it was 104%. Further, in assay [4], the fluorescence slope is -0.541 (inactive). The NADPH fluorescence slope in assay [5] was -3e-05 (inactive). Moreover, in assay [6], the slope is 0.00787 (inactive).
Consider `CCCOc1ccc(NC2=CC(=O)CC(C)(C)C2)cc1`, for which the cell count in assay [1] was found to be 342. For the same compound, the inhibition was 3.8% (inactive) in assay [1], -89.3% (inactive) in assay [3], -1.23% (inactive) in assay [7] and -12.8% (inactive) in assay [8]. Also, the inhibition of aggregation in assay [2] was -7.1% (inactive). Moreover, the nuclei count in assay [2] worked out at 119%; in assay [3], 117%. For the same compound, the fluorescence slope in assay [4] was -0.405 (inactive). Further, the NADPH fluorescence slope in assay [5] was -4.9e-05 (inactive). Also, the slope in assay [6] was 0.00457 (inactive).
On to `CSc1nc2c(c(=O)n1C)SC(C)C2` (centres undefined), for which the cell count in assay [1] was found to be 612. In addition, the inhibition in assay [1] is 8.7% (inactive); in assay [3], -32.9% (inactive); in assay [7], 4.05% (inactive); in assay [8], 31.4% (inactive). Moreover, in assay [2], the inhibition of aggregation is -10.1% (inactive). Also, the results for the nuclei count in assay [2] and in assay [3] were 111% and 115%, respectively. Besides, the fluorescence slope in assay [4] was -0.567 (inactive). Besides, the NADPH fluorescence slope in assay [5] is -4.8e-05 (inactive). In addition, in assay [6], the slope is 0.00545 (inactive).
With `COc1ccc(-c2nnnn2C)cc1S(=O)(=O)NCc1ccccc1`, the cell count in assay [1] worked out at 579. Also, the inhibition in assay [1] is 0.6% (inactive); in assay [3], -49.3% (inactive); in assay [7] it was 10.3% (inactive); in assay [8], 4.79% (inactive). For the same compound, in assay [2], the inhibition of aggregation is 7.2% (inactive). Moreover, the nuclei count came out at 106% in assay [2] and 110% in assay [3]. Besides, in assay [4], the fluorescence slope was -0.415 (inactive). The NADPH fluorescence slope in assay [5] was 5.2e-06 (inactive). The slope in assay [6] was 0.00442 (inactive).
On to `Cc1cccc(NC(=O)CS(=O)(=O)c2cn(C)c3ccccc23)c1`, for which, in assay [1], the cell count stood at 628. Also, the inhibition in assay [1] is 2.4% (inactive); in assay [3], -12.5% (inactive); in assay [7], 7.93% (inactive); in assay [8], 22.7% (inactive). Besides, the inhibition of aggregation in assay [2] is 4.8% (inactive). For the same compound, the nuclei count in assay [2] came out at 99.7%; in assay [3], 103%. The fluorescence slope in assay [4] is -0.521 (inactive). In addition, the NADPH fluorescence slope in assay [5] is 2.1e-06 (inactive). Further, the slope in assay [6] was 0.00711 (inactive).
`O=C(NCc1ccco1)c1ccccc1Nc1ccc(F)cc1`: the cell count in assay [1] amounted to 575. Besides, the inhibition is -7.2% (inactive) in assay [1], -30.4% (inactive) in assay [3], 5.52% (inactive) in assay [7] and -2.76% (inactive) in assay [8]. The inhibition of aggregation in assay [2] was 47.6% (active). In addition, the nuclei count in assay [2] came to 67.1%; in assay [3], 103%. The fluorescence slope in assay [4] is -0.308 (inactive). Moreover, the NADPH fluorescence slope in assay [5] is -5e-05 (inactive). Besides, in assay [6], the slope is 0.00433 (inactive).
As to `CCCOc1ccc(N2C(=O)CC(SCCN)C2=O)cc1` (centres undefined), the cell count in assay [1] amounted to 428. The inhibition was -8.7% (inactive) in assay [1], -48.7% (inactive) in assay [3], -37.6% (inactive) in assay [7] and -77.1% (inactive) in assay [8]. In addition, the inhibition of aggregation in assay [2] was -9.8% (inactive). The nuclei count in assay [2] and in assay [3] was 116% in each case. In assay [4], the fluorescence slope was -0.4 (inactive). In addition, the NADPH fluorescence slope in assay [5] was -1.8e-05 (inactive). For the same compound, the slope in assay [6] is 0.00441 (inactive).
Take `Cc1ccc(-c2nn(-c3ccccc3)cc2CN(Cc2ccccc2)C(=O)CCC(=O)O)o1`: the cell count in assay [1] came to 329. For the same compound, the inhibition in assay [1] is 7.1% (inactive); in assay [3] it was -66.8% (inactive); in assay [7], 12.8% (inactive); in assay [8], 19.6% (inactive). Besides, the inhibition of aggregation in assay [2] was -24.5% (inactive). Besides, the values for the nuclei count in assay [2] and in assay [3] were 107% and 120%, respectively. In addition, in assay [4], the fluorescence slope was -0.429 (inactive). Also, the NADPH fluorescence slope in assay [5] is -2.6e-05 (inactive). Further, the slope in assay [6] was 0.00807 (inactive).
`COc1ccc(NC(=O)C(C)NS(=O)(=O)c2ccccc2)cc1Cl` (centres undefined): the cell count in assay [1] turned out to be 315. For the same compound, the inhibition in assay [1] is -15.9% (inactive); in assay [3] it was -51.4% (inactive); in assay [7], 8.06% (inactive); in assay [8], 17.6% (inactive). The inhibition of aggregation in assay [2] is 2.6% (inactive). Moreover, the nuclei count in assay [2] amounted to 116%; in assay [3] it was 65%. The fluorescence slope in assay [4] was -0.369 (inactive). In assay [5], the NADPH fluorescence slope is 7.6e-06 (inactive). The slope in assay [6] is 0.00596 (inactive).
Take `COc1ccc(C(=O)Nn2c(C3CCC3)nc3ccccc3c2=O)c(OC)c1`: in assay [1], the cell count is 657. The inhibition in assay [1] was -10.2% (inactive); in assay [3] it was 14.7% (inactive); in assay [7] it was -0.704% (inactive); in assay [8], 5.08% (inactive). Also, the inhibition of aggregation in assay [2] is -14% (inactive). Besides, the nuclei count in assay [2] is 111%; in assay [3], 129%. For the same compound, in assay [4], the fluorescence slope was -0.585 (inactive). In addition, in assay [5], the NADPH fluorescence slope is -7.6e-07 (inactive). For the same compound, the slope in assay [6] is 0.00893 (inactive).
In the case of `O=C(CN1C(=O)CCS(=O)(=O)c2ccccc21)NCc1ccc(F)cc1`, the cell count in assay [1] came out at 529. The inhibition is -7.7% (inactive) in assay [1], -92.3% (inactive) in assay [3], 15.3% (inactive) in assay [7] and 8.14% (inactive) in assay [8]. Further, the inhibition of aggregation in assay [2] was 13.4% (inactive). Further, the nuclei count in assay [2] was found to be 95.8%; in assay [3] it was 124%. Besides, the fluorescence slope in assay [4] was -0.395 (inactive). The NADPH fluorescence slope in assay [5] is -7.6e-05 (inactive). The slope in assay [6] was 0.00557 (inactive).
